Source: PubChem BioAssay AID1159580 (chemical genetic matrix, 2015)
“And” between values parts separate entries of the source, which are not always exact repeats. Equal values may be shown once. Among all 5,500 compounds or so, about 2,000 (36%) were called active. About 18% were inconclusive and are not listed. Cut-off read from the data, not from the text of the source: active = normalized growth mostly below about 0.91 (no sharp cut-off); inconclusive = no clear call, values can overlap the other calls; inactive = mostly above about 0.92. This is one part of the list.

Assay: chemical genetic growth profiling, strain panel (AID 1159580);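 note: tested at 20 µM; growth read once vehicle control cultures reached saturation at 30 °C; 1 = growth at the plate median or of vehicle wells; lower values mean less growth of the strain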
Details: S. cerevisiae deletion strains, growth OD

Measured: normalized growth

Cc1ccc(N(CC2=NCCN2)c2cccc(O)c2)cc1
active: locus YJR043C, strain POL32, stronger effect = lower value 0.85
inactive: locus YAL013W, strain DEP1, stronger effect = lower value 0.994 and 0.986 | locus YAL021C, strain ccr4, stronger effect = lower value 1.01 | locus YAL026C, strain drs2, stronger effect = lower value 1.02 | locus YAL030W, strain snc1, stronger effect = lower value 1.02 | locus YAL040C, strain CLN3, stronger effect = lower value 1.01 | locus YBL061C, strain skt5, stronger effect = lower value 0.998 | locus YBR009C, strain hhf1, stronger effect = lower value 1.02 | locus YBR021W, strain FUR4, stronger effect = lower value 0.991 | locus YBR023C, strain chs3, stronger effect = lower value 1.02 | locus YBR171W, strain sec66, stronger effect = lower value 1.01 | locus YBR229C, strain ROT2, stronger effect = lower value 1 | locus YBR231C, strain swc5, stronger effect = lower value 1.01 | locus YBR279W, strain paf1, stronger effect = lower value 1.01 | locus YCL011C, strain gbp2, stronger effect = lower value 1.02 | locus YCL016C, strain dcc1, stronger effect = lower value 0.998 | locus YCL029C, strain bik1, stronger effect = lower value 1.01 | locus YCL061C, strain MRC1 (second series), stronger effect = lower value 0.992 | locus YCL069W, strain vba3, stronger effect = lower value 1.02 | locus YCR088W, strain abp1, stronger effect = lower value 1.01 | locus YDL005C, strain med2, stronger effect = lower value 1.02 | locus YDL035C, strain GPR1, stronger effect = lower value 0.985 | locus YDL040C, strain nat1, stronger effect = lower value 1.01 | locus YDL074C, strain BRE1, stronger effect = lower value 0.908 | locus YDL101C, strain DUN1, stronger effect = lower value 0.983 | locus YDL134C, strain PPH21, stronger effect = lower value 0.994 | locus YDL185W, strain tfp1, stronger effect = lower value 1.02 | locus YDL192W, strain arf1, stronger effect = lower value 1.01 | locus YDR001C, strain nth1, stronger effect = lower value 1.01 | locus YDR069C, strain doa4, stronger effect = lower value 0.998 | locus YDR101C, strain arx1, stronger effect = lower value 0.985 | locus YDR137W, strain rgp1, stronger effect = lower value 1.02 | locus YDR150W, strain NUM1, stronger effect = lower value 1.01 | locus YDR159W, strain sac3, stronger effect = lower value 1 | locus YDR162C, strain NBP2, stronger effect = lower value 0.976 | locus YDR195W, strain ref2 1.02 | locus YDR297W, strain sur2, stronger effect = lower value 1.02 | locus YDR318W, strain mcm21, stronger effect = lower value 0.991 | locus YDR334W, strain swr1, stronger effect = lower value 1.04 | locus YDR335W, strain msn5, stronger effect = lower value 1.03 | locus YDR363W, strain ESC2, stronger effect = lower value 1.06 | locus YDR388W, stronger effect = lower value 1.01 | locus YDR392W, strain spt3, stronger effect = lower value 0.95 | locus YDR502C, strain sam2, stronger effect = lower value 0.977 | locus YEL003W, strain gim4, stronger effect = lower value 1.03 | locus YEL037C, strain rad23, stronger effect = lower value 1.03 | locus YEL061C, strain CIN8 (second series), stronger effect = lower value 1.02 | locus YEL061C, strain CIN8, stronger effect = lower value 1.04 | locus YER002W, strain NOP16, stronger effect = lower value 1.01 | locus YER015W, strain faa2, stronger effect = lower value 1.02 | locus YER016W, strain bim1, stronger effect = lower value 1.02 | locus YER110C, stronger effect = lower value 1.03 | locus YER111C, strain swi4, stronger effect = lower value 1.02 | locus YER155C, strain BEM2 (second series), stronger effect = lower value 0.929 | locus YER155C, strain BEM2, stronger effect = lower value 1.01 | locus YER167W, strain BCK2, stronger effect = lower value 0.972 | locus YFR010W, strain ubp6, stronger effect = lower value 1.02 | locus YGL078C, strain dbp3, stronger effect = lower value 0.995 | locus YGL086W, strain mad1, stronger effect = lower value 1.02 | locus YGL167C, strain pmr1, stronger effect = lower value 1.02 | locus YGL173C, strain kem1, stronger effect = lower value 1.01 | locus YGL227W, strain vid30, stronger effect = lower value 1.03 | locus YGL240W, strain doc1, stronger effect = lower value 0.972 | locus YGL248W, strain PDE1, stronger effect = lower value 0.997 | locus YGL253W, strain hxk2, stronger effect = lower value 1.02 | locus YGR078C, strain PAC10, stronger effect = lower value 0.972 and 1.01 | locus YGR135W, strain pre9, stronger effect = lower value 0.976 | locus YGR229C, strain SMI1, stronger effect = lower value 0.912 and 0.979 | locus YGR252W, strain gcn5, stronger effect = lower value 0.926 | locus YHR013C, strain ard1, stronger effect = lower value 1 | locus YHR027C, strain rpn1, stronger effect = lower value 1.01 | locus YHR030C, strain SLT2, stronger effect = lower value 1.01 and 1.04 | locus YHR079C, strain IRE1 (second series), stronger effect = lower value 0.99 | locus YHR079C, strain IRE1, stronger effect = lower value 1.05 | locus YHR094C, strain hxt1, stronger effect = lower value 1 | locus YHR129C, strain ARP1, stronger effect = lower value 0.984 | locus YHR142W, strain chs7, stronger effect = lower value 1.02 | locus YHR200W, strain rpn10, stronger effect = lower value 1 | locus YIL066C, strain RNR3, stronger effect = lower value 1.01 | locus YIL073C, strain SPO22, stronger effect = lower value 1.1 | locus YIL125W, strain kgd1, stronger effect = lower value 0.993 | locus YIR030C, strain dcg1, stronger effect = lower value 1.01 | locus YJL092W, strain hpr5, stronger effect = lower value 1.02 | locus YJL095W, strain BCK1 (second series), stronger effect = lower value 1.01 | locus YJL095W, strain BCK1, stronger effect = lower value 0.905 and 1.04 | locus YJL115W, strain asf1, stronger effect = lower value 1.03 | locus YJL129C, strain trk1, stronger effect = lower value 1.02 | locus YJL134W, strain LCB3, stronger effect = lower value 1.01 | locus YJL154C, strain vps35, stronger effect = lower value 1.03 | locus YJL164C, strain tpk1, stronger effect = lower value 1 | locus YJL166W, strain qcr8, stronger effect = lower value 0.993 | locus YJL168C, strain set2, stronger effect = lower value 1.01 | locus YJL187C, strain SWE1 (second series), stronger effect = lower value 0.993 | locus YJL187C, strain SWE1, stronger effect = lower value 1.01 | locus YJR066W, strain TOR1, stronger effect = lower value 0.978
